Assays:
Experiment in all cases: log2 ratio of Biotin-Ahx-Ub-VS probe labelling (fragment/DMSO); higher = less target engagement (more negative = stronger competition), active = hit call of the paper (q ≤ 0.05, log2 ratio ≤ -1)
Settings in all cases: compound concentration: 200 uM; treatment time: 3 h
USP34 = USP34 (UniProt Q70CQ2)
Outline: (§1)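 Labelled DUBs were enriched with NeutrAvidin, digested with LysC and trypsin, and run by diaPASEF LC-MS/MS. The labelling used Biotin-Ahx-Ub-VS at 0.5 µM final for 1 h on HEK293T lysate (495 µg per sample) previously treated in triplicate with fragment at 200 µM or vehicle for 3 h. Values are average log2 fragment/vehicle ratios by unpaired t-test on global-median-normalised Spectronaut quantities of proteins with ≥2 unique peptides.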

USP36 = biological target: T1, USP36 (UniProt Q9P275)
T1 sequence (whole entry): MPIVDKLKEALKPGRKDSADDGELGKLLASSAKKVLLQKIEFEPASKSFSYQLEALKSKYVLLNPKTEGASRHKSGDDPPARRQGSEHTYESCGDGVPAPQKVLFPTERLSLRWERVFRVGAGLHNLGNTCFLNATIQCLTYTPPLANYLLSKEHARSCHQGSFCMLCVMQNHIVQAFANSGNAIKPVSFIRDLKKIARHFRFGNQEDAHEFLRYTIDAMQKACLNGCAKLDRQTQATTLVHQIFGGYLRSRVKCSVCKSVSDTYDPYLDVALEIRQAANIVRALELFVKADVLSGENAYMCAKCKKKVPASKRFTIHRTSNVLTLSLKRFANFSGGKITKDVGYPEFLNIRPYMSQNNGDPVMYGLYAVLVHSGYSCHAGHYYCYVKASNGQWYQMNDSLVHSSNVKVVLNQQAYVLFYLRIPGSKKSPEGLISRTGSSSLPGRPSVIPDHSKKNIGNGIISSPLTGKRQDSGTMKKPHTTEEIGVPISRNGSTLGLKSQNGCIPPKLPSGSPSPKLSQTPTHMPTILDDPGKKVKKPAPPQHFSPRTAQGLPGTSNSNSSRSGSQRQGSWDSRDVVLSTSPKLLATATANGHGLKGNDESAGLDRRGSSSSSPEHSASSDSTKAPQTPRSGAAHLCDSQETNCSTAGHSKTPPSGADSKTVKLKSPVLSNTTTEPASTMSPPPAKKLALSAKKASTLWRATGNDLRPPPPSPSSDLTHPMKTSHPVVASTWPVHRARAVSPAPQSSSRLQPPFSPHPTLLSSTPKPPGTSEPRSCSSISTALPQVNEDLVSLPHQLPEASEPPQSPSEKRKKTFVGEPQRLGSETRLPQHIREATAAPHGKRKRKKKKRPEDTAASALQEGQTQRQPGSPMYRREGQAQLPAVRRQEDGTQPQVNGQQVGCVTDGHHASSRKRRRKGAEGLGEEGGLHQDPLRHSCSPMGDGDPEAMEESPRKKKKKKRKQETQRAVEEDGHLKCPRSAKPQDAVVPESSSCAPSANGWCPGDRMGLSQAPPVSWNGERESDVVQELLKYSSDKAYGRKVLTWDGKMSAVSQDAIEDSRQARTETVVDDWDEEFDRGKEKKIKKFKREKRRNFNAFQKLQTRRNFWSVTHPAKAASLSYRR
Outline: as §1

USP38 = biological target: T2, USP38 (UniProt Q8NB14)
T2 sequence (whole entry): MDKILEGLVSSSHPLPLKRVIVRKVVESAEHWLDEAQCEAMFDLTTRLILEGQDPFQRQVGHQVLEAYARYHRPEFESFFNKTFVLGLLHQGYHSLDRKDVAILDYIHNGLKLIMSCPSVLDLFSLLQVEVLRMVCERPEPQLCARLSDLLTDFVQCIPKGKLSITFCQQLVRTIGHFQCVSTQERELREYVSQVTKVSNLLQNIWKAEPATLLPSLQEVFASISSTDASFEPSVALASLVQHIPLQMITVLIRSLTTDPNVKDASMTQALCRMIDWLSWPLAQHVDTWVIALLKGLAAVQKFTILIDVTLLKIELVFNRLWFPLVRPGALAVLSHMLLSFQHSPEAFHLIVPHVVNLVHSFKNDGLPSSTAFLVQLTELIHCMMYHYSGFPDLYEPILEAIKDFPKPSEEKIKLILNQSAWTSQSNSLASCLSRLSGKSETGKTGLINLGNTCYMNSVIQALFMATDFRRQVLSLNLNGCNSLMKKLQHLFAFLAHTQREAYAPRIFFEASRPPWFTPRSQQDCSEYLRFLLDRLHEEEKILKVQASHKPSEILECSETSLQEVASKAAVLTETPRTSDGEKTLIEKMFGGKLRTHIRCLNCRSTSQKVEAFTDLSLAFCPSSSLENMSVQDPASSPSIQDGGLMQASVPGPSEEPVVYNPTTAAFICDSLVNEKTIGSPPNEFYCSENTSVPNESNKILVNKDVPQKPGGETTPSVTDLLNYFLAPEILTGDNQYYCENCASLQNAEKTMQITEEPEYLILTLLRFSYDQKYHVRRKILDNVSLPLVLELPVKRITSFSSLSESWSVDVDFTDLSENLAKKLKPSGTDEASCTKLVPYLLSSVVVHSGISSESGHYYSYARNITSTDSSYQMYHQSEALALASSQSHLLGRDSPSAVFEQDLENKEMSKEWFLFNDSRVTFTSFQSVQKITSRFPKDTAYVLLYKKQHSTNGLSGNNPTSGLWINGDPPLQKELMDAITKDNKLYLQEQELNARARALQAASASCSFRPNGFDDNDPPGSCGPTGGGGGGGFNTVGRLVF
Outline: as §1

USP39 = biological target: T3, USP39 (UniProt Q53GS9)
T3 sequence (whole entry): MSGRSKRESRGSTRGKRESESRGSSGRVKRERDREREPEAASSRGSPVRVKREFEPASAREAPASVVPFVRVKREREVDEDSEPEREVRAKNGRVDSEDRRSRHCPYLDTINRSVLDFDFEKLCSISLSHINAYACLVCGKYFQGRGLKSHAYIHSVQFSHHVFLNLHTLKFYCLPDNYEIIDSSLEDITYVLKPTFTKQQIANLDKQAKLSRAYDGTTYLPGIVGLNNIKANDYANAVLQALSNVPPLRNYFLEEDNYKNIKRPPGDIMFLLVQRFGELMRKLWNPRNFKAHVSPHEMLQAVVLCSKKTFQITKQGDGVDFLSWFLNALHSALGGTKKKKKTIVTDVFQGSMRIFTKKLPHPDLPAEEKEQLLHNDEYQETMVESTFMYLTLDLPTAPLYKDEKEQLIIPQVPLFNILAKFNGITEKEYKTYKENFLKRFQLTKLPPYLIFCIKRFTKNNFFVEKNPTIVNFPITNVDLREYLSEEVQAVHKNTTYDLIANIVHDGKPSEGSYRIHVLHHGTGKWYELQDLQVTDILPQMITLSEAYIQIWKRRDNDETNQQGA
Outline: as §1

USP4 = biological target: T4, USP4 (UniProt Q13107)
T4 sequence (whole entry): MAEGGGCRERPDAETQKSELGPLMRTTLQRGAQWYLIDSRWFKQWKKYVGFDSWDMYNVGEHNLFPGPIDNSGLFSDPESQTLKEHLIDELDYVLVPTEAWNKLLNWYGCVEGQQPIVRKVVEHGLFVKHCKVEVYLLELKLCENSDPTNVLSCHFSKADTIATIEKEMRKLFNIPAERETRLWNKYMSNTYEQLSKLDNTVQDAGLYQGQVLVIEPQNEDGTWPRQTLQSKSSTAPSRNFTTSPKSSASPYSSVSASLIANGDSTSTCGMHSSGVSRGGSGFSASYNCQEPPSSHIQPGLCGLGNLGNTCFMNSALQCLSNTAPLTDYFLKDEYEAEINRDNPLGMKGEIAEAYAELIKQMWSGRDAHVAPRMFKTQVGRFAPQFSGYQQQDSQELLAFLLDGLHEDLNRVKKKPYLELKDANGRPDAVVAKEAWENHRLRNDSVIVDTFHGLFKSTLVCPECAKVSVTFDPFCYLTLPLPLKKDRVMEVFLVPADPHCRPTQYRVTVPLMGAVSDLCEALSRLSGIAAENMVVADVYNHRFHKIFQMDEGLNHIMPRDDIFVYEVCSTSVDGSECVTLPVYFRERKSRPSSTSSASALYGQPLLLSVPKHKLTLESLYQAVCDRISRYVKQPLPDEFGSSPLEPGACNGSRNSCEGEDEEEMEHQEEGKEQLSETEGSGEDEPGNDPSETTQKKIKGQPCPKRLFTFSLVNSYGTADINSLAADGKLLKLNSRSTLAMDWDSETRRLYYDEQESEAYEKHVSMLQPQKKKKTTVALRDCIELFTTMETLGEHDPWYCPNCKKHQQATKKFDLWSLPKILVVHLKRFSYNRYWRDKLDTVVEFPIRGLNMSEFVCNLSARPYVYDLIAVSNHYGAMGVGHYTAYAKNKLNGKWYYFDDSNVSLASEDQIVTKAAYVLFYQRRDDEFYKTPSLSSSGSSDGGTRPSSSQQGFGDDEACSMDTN
Outline: as §1

Measured: log2 ratio of Biotin-Ahx-Ub-VS probe labelling

Sequence of USP34 (Q70CQ2 whole entry, the tested form may be a part): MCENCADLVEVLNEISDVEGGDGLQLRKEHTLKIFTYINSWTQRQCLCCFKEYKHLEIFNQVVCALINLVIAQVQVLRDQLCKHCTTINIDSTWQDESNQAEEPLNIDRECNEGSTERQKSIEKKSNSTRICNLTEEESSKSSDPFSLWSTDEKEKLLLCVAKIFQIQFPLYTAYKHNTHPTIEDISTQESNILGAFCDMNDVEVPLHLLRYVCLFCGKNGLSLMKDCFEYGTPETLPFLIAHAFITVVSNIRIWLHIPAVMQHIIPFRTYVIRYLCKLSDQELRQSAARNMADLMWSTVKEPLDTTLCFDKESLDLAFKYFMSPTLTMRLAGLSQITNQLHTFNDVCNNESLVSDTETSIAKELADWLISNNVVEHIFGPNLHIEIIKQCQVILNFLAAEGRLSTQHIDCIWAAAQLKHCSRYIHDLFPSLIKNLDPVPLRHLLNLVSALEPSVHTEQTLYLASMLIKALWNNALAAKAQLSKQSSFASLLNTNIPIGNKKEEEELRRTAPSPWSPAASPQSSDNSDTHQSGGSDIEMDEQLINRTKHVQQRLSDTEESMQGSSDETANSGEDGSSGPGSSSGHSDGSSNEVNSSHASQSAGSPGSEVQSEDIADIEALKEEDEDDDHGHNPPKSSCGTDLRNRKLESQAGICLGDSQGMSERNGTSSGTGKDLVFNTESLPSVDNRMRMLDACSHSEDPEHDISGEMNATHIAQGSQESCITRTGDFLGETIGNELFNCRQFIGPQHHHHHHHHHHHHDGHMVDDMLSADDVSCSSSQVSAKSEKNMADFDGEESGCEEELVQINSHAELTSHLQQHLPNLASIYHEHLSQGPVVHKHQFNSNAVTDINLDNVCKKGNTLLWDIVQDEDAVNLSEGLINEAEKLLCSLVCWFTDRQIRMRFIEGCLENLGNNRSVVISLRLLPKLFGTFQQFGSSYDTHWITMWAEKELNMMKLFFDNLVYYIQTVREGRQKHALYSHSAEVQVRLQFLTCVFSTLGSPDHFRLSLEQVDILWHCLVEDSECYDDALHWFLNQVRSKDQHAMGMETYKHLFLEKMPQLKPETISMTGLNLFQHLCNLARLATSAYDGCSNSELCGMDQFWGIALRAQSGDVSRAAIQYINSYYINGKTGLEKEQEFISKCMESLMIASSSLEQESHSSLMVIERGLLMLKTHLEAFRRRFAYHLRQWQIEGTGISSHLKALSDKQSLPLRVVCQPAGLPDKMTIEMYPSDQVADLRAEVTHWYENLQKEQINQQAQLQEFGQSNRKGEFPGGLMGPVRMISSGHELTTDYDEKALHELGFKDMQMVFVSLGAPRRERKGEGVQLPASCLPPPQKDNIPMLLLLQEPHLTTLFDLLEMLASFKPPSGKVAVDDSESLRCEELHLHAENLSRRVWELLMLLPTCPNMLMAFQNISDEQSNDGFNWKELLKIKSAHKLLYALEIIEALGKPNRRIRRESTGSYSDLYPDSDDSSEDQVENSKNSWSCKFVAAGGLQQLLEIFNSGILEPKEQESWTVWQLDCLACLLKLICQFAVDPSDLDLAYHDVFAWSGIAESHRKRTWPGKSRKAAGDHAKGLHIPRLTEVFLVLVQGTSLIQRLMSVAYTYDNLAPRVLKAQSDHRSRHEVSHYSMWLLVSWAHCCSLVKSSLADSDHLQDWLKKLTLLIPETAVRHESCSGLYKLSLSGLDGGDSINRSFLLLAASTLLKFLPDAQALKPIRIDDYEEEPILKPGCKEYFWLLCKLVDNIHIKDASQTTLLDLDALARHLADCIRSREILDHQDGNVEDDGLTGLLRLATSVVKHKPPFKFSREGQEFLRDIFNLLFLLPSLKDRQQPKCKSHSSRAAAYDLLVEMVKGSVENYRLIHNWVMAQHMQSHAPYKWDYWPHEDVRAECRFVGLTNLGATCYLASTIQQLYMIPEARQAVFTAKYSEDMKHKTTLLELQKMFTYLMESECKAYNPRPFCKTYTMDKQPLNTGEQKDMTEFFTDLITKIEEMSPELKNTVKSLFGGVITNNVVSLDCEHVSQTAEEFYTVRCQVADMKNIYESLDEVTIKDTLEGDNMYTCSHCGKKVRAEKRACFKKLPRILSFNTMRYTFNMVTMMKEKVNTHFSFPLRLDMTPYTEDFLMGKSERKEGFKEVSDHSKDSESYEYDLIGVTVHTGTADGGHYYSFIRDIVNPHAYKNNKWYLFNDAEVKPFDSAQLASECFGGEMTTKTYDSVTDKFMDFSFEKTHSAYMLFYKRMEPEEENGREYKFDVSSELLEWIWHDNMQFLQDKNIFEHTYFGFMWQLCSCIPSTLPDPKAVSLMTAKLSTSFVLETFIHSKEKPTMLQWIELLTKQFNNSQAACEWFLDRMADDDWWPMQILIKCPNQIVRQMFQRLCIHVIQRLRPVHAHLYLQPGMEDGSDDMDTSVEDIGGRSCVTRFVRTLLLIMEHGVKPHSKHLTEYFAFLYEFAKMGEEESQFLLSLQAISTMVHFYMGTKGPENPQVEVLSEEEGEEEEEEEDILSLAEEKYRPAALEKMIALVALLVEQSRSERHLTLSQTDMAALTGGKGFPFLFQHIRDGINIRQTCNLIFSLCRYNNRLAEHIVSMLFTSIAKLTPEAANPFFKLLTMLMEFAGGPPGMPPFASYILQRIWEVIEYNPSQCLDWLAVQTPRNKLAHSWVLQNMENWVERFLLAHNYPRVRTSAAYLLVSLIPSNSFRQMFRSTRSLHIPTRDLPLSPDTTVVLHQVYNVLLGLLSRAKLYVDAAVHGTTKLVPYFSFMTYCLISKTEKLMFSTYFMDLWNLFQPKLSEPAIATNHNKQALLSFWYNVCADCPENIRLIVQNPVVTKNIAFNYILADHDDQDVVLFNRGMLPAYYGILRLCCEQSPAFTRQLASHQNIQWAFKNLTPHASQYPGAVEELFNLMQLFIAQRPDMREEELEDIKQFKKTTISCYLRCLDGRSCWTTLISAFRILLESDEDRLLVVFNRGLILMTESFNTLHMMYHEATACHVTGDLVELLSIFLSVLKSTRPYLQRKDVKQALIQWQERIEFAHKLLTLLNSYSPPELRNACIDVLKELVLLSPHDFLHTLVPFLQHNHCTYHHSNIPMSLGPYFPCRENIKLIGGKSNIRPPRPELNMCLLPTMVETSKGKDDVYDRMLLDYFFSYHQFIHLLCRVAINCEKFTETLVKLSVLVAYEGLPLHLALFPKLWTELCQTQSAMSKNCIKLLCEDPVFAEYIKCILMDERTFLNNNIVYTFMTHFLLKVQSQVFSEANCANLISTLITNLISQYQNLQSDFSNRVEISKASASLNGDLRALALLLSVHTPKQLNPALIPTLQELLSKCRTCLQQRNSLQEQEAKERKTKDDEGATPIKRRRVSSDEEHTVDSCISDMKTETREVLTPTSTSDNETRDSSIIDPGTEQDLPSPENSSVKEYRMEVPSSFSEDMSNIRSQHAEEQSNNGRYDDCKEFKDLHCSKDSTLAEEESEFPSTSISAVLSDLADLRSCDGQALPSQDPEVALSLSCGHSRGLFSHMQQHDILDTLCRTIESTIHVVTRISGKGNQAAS

Cc1c(NC(=O)CCl)c(=O)n(-c2ccccc2)n1C
inactive: USP34 -0.0386 | USP36 -0.0835 | USP38 -0.177 | USP39 -0.16 | USP4 0.0206
